HT1080 IDH1KD tx: qHTS for induction of synthetic lethality in tumor cells producing 2HG: qHTS for the HT-1080-IDH1KD cell line | HT-1080 IDH1 knockdown viability, ATP luminescence, 48 h | Potency, µM (top dose mostly 46.1 µM), for the others: top-dose activity, negative = toxicity, most hits filed as cytotoxic | hit rate 2% among 360,000 | AID 686971, 2013;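 also: 0% = DMSO wells and -100% = cell-free medium wells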
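Luminescent ATP read-out (CellTiter-Glo, 10 min at room temperature) after 48 h compound exposure at 37 °C gave viability of IDH1-knockdown HT-1080 cells. Activity was normalised to DMSO and cell-free wells, then fitted as concentration-response curves.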
HT1080NT lethal: qHTS for induction of synthetic lethality in tumor cells producing 2HG: qHTS for the HT-1080-NT fibrosarcoma cell line. HT-1080-NT fibrosarcoma viability, CellTiter-Glo ATP luminescence, 48 h. Potency, µM (doses to about 46.1 µM), for the others: top-dose activity, negative = less viability, actives largely listed as cytotoxic. hit rate 1.6% among 360,000;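 also: NT is the 2HG producing partner of a matched IDH1 knockdown line; 0% = DMSO-treated cells and -100% = media-only wells without cells; nearly all actives have a fitted effect of over 55% in size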
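Luminescent CellTiter-Glo readout after 48 hours of compound exposure at 37 degrees C defined viability of HT-1080-NT cells. Activity was normalized to DMSO wells and cell-free media wells; concentration-response curves were fitted and assigned curve classes.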
KB-V1 cytotox: qHTS assay for MDR1-selective chemotherapeutics: Primary screen using the drug-selected MDR subline cells KB-V1 | hit rate 3.4% among 400,000 | Potency, µM (doses to about 46.1 µM), actives largely listed as cytotoxic | AID 1347076, 2019 | KB-V1 MDR cells viability, CellTiter-Glo, 72 h; also: nearly all actives have a fitted effect of over 60% in size
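Readout: CellTiter-Glo luminescence, 10 min after addition. Cells: KB-V1 MDR subline, 72 h at 37 degrees C with compound. Analysis: corrected, normalized data fitted to concentration-effect curves.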
KB-3-1 tox: qHTS assay for MDR1-selective chemotherapeutics: Primary screen using the parental adenocarcinoma cell KB-3-1 | KB-3-1 viability, CellTiter-Glo ATP luminescence, 72 h | Potency, µM (highest dose often 46.1 µM), most hits filed as cytotoxic | hit rate 1.4% among 400,000; also: nearly all actives have a fitted effect of over 60% in size
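Viability of parental KB-3-1 cells, measured by CellTiter-Glo luminescence, followed a 72 h incubation at 37 °C with pinned compounds in phenol-red-free DMEM containing 10% FBS.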
TDP1 cell noCPT: qHTS for Inhibitors of human tyrosyl-DNA phosphodiesterase 1 (TDP1): qHTS in cells in absence of CPT; Potency, µM (series often up to 46.2 µM), for the others: at the top dose activity change, negative = growth inhibition, actives largely listed as inhibitors; DT40 Tdp1-/- hTDP1 cells, no CPT, ATP luminescence, 48 h; hit rate 15% among 420,000; also: nearly all actives have a fitted effect of over 55% in size
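A cellular qHTS used chicken DT40 cells lacking endogenous Tdp1 but carrying stably transfected human TDP1. Compounds were applied without camptothecin, and cell growth kinetics were judged by ATP-dependent luminescence after ≥48 hr.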
DT40 TDP1 CPT: qHTS for Inhibitors of human tyrosyl-DNA phosphodiesterase 1 (TDP1): qHTS in cells in presence of CPT. chicken DT40 Tdp1-/-;hTDP1 cells + 20 nM CPT, ATP luminescence, 48 h. Potency, µM (titrated, usually from 46.2 µM), for inactives: at the top dose activity change, negative = growth inhibition, hits mostly inhibitors. hit rate 12% among 420,000. AID 686979, 2013; also: nearly all actives have a fitted effect of over 55% in size
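Chicken DT40 Tdp1-/- cells complemented with human TDP1, 400 cells/well, exposed to compounds plus 20 nM camptothecin for at least 48 h at 37 C; viability read as ATP content by CellTiter-Glo luminescence.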
* hit, by the source's call; [ ] = remark or other dose. An excerpt weighted towards active compounds, which were near 19% of everything screened. Calls follow the shape of the dose curve; as a rule, active = well fitted curve in the direction sought with a large enough effect; inconclusive = small, poorly fitted or top-dose-only effect, or another doubt; inactive = no such curve, though single readings can be large; an effect the other way counts as inactive or inconclusive. Unless noted, % is scaled to controls: 0 for no effect and ±100 for the full control effect; potency is read from the fitted curve at half-maximal effect.

`O=C(Nc1ccon1)c1ccc(F)c(S(=O)(=O)N2CCCCC2)c1` gave HT1080 IDH1KD tx -17.3%, HT1080NT lethal -10.5%, KB-V1 cytotox inactive, KB-3-1 tox inactive, TDP1 cell noCPT inconclusive and DT40 TDP1 CPT -8.0%.
Screening N#CC(=C(O)COC(=O)CCCNC(=O)c1ccc(Cl)cc1)c1nc2ccccc2[nH]1 returned HT1080 IDH1KD tx -0.5%, HT1080NT lethal -1.7%, KB-V1 cytotox inactive, KB-3-1 tox inactive, TDP1 cell noCPT -18.3% and DT40 TDP1 CPT inconclusive.
CC(=O)c1cccc(NC(=O)c2cccc3c(-c4cccc(C(N)=O)c4)coc23)c1 was read as HT1080 IDH1KD tx -21.2%, HT1080NT lethal inconclusive, KB-V1 cytotox inactive, KB-3-1 tox inconclusive, TDP1 cell noCPT 11.6µM* and DT40 TDP1 CPT 9.2µM*.
For Cc1nc2ccc(C(=O)NCCCN3CCCC3=O)cn2c1N(C)C(=O)CCc1ccccc1 the results were HT1080 IDH1KD tx 4.6%, HT1080NT lethal 24.0%, KB-V1 cytotox inactive, KB-3-1 tox inactive, TDP1 cell noCPT -22.2% and DT40 TDP1 CPT 1.3%.
`COC(=O)c1cccc(NC(=S)NCc2ccco2)c1` gave HT1080 IDH1KD tx -0.1%, HT1080NT lethal 12.1%, KB-V1 cytotox inconclusive, KB-3-1 tox inactive, TDP1 cell noCPT 14.6µM* and DT40 TDP1 CPT 16.4µM*.
COc1cccc(-c2ccc(NC(=O)C3CCCN(Cc4cnc(N(C)C)s4)C3)cc2)c1 (configuration not stated) was read as HT1080 IDH1KD tx -18.0%, HT1080NT lethal -15.5%, KB-V1 cytotox inactive, KB-3-1 tox inactive, TDP1 cell noCPT 23.1µM* and DT40 TDP1 CPT 18.4µM*.
O=C(CSc1nnnn1C1CCCCC1)Nc1ccccc1F was read as HT1080 IDH1KD tx 0.5%, HT1080NT lethal 15.3%, KB-V1 cytotox inactive, KB-3-1 tox inactive, TDP1 cell noCPT -41.2% and DT40 TDP1 CPT 3.5%.
For CN1CCN(c2ccc(Cl)cc2NC(=O)c2nn(-c3ccccc3)c(=O)c3ccccc23)CC1 the results were HT1080 IDH1KD tx -3.6%, HT1080NT lethal -6.0%, KB-V1 cytotox inactive, KB-3-1 tox inactive, TDP1 cell noCPT 9.2µM* and DT40 TDP1 CPT inconclusive.
Cn1nnnc1SCCNCc1ccccc1OCc1ccccc1Cl was read as HT1080 IDH1KD tx -15.5%, HT1080NT lethal inconclusive, KB-V1 cytotox inconclusive, KB-3-1 tox inactive, TDP1 cell noCPT 13µM* and DT40 TDP1 CPT inconclusive.
For Cn1c(=O)c2c(SCC(=O)NCCc3ccccc3)nc(C3CC3)nc2n(C)c1=O the results were HT1080 IDH1KD tx -1.9%, HT1080NT lethal 1.1%, KB-V1 cytotox inactive, KB-3-1 tox inactive, TDP1 cell noCPT -1.2% and DT40 TDP1 CPT -4.5%.
For Cc1ccc(/C=N/NC(=O)c2nnn(-c3nonc3N)c2CNc2ccccc2)cc1 the results were HT1080 IDH1KD tx -1.8%, HT1080NT lethal -0.1%, KB-V1 cytotox inactive, KB-3-1 tox inactive, TDP1 cell noCPT inconclusive and DT40 TDP1 CPT inconclusive.
`CC(=O)NCCNc1nc(-c2ccc(C(=O)N(C)C)cc2)nc2ccccc12` gave TDP1 cell noCPT -28.7% and DT40 TDP1 CPT inconclusive.
COc1ccc(C(=O)c2cc(OC)c(OC)c(OC)c2)cc1OC was read as HT1080 IDH1KD tx 11.6µM*, HT1080NT lethal inconclusive, KB-V1 cytotox inactive, KB-3-1 tox 5.8µM*, TDP1 cell noCPT 2.59µM* and DT40 TDP1 CPT 4.61µM*.
Screening CCOc1ccc(Cn2nnc(-c3ccc(S(C)(=O)=O)cc3)n2)cc1OCC returned HT1080 IDH1KD tx -2.6%, HT1080NT lethal -0.4%, KB-V1 cytotox inactive, KB-3-1 tox inactive, TDP1 cell noCPT -18.9% and DT40 TDP1 CPT -10.6%.
COc1cccc(C(=O)NC2CCCc3c2cnn3-c2ccc(C)c(C)c2)c1OC (configuration not stated) was read as HT1080 IDH1KD tx 1.4%, HT1080NT lethal 3.7%, KB-V1 cytotox inactive, KB-3-1 tox inactive, TDP1 cell noCPT inconclusive and DT40 TDP1 CPT inconclusive.
`Cc1cccc(CN2CCN([C@@H]3CS(=O)(=O)N[C@H]3COCc3ccccc3)CC2)c1` gave HT1080 IDH1KD tx 1.6%, HT1080NT lethal -15.1%, KB-V1 cytotox inactive, KB-3-1 tox inactive, TDP1 cell noCPT inconclusive and DT40 TDP1 CPT inconclusive.
For Cc1ccc(-c2noc(-c3ccccc3C(=O)NCc3ccco3)n2)cc1 the results were HT1080 IDH1KD tx -5.7%, HT1080NT lethal 1.4%, KB-V1 cytotox inactive, KB-3-1 tox inactive, TDP1 cell noCPT inconclusive and DT40 TDP1 CPT inconclusive.
Screening COc1ccc(C(=O)NCCc2sc(-c3ccc(F)cc3)nc2C)cc1OC returned KB-V1 cytotox inactive, KB-3-1 tox inactive, TDP1 cell noCPT 14.6µM* and DT40 TDP1 CPT inconclusive.
Screening S=C(NC1CCCC1)N1CCN(c2ccc(Cl)cc2)CC1 returned HT1080 IDH1KD tx -20.7%, HT1080NT lethal -8.1%, KB-V1 cytotox inconclusive, KB-3-1 tox inactive, TDP1 cell noCPT inconclusive and DT40 TDP1 CPT 15.4%.
Screening O=C(NC1CCCCC1)N1CCC(c2nc(-c3ccc(S(=O)(=O)N4CCCC4)cc3)no2)CC1 returned HT1080 IDH1KD tx -0.7%, HT1080NT lethal -0.8%, KB-V1 cytotox 2.59µM*, KB-3-1 tox 8.2µM*, TDP1 cell noCPT 9.2µM* and DT40 TDP1 CPT 10.3µM*.
Screening CCCc1nc2oc3c(NCc4ccccn4)ncnc3c2c2c1COC(C)(C)C2 returned HT1080 IDH1KD tx -2.0%, HT1080NT lethal -0.7%, KB-V1 cytotox inconclusive, KB-3-1 tox inactive, TDP1 cell noCPT 14.6µM* and DT40 TDP1 CPT 14.6µM*.
Screening Cc1cc2nc(-c3ccco3)c(Cc3cccc(Cl)c3)n2c(C)c1Br returned HT1080 IDH1KD tx 20.6µM*, HT1080NT lethal 29.1µM*, KB-V1 cytotox inactive, KB-3-1 tox inactive, TDP1 cell noCPT inconclusive and DT40 TDP1 CPT inconclusive.
Screening Cc1cccc(Cn2c(COc3ccccc3)nc3ccccc32)c1 returned KB-V1 cytotox inconclusive and KB-3-1 tox inactive.
Screening Cc1cc(C)c(NC(=O)COC(=O)c2nc3nccc(C)n3n2)c(Cl)c1 returned HT1080 IDH1KD tx 1.6%, HT1080NT lethal 5.2%, KB-V1 cytotox inactive, KB-3-1 tox inactive, TDP1 cell noCPT 4.2% and DT40 TDP1 CPT 2.0%.

High-throughput results (PubChem BioAssay)
